Bioassay records as filed in PubChem BioAssay.
Compounds with a hit are over-represented: about 19% of the library has one in this group of screens.
TDP1 cell CPT: growth inhibition of DT40 Tdp1-/-;hTDP1 cells with camptothecin (screen for TDP1 inhibitors) | chicken DT40 Tdp1-/-;hTDP1 cells + 20 nM CPT, ATP luminescence, 48 h | Potency, µM (titrated, usually from 46.2 µM), most hits filed as inhibitors | hit rate 12% among 420,000 | AID 686979; further: nearly all actives have a fitted effect of over 55% in size
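Chicken DT40 Tdp1-/- cells complemented with human TDP1, 400 cells/well, exposed to compounds plus 20 nM camptothecin for at least 48 h at 37 C; viability read as ATP content by CellTiter-Glo luminescence.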
TDP1 cell noCPT: qHTS for Inhibitors of human tyrosyl-DNA phosphodiesterase 1 (TDP1): qHTS in cells in absence of CPT; Potency, µM (top dose mostly 46.2 µM), most hits filed as inhibitors; AID 686978, 2013; DT40 Tdp1-/- hTDP1 cells, no CPT, ATP luminescence, 48 h; hit rate 15% among 420,000; further: nearly all actives have a fitted effect of over 55% in size
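Cells were dispensed at 400 per well, compounds added by pin tool, plates incubated ≥48 hr at 37 °C, then CellTiter-Glo added for 30 min at room temperature before luminescence reading. Line: DT40 Tdp1-/- complemented with hTDP1; camptothecin omitted.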
RORg inh: blocks mouse ROR gamma transcriptional activity | P51450 | Drosophila S2 Gal4-RORgamma UAS-luciferase reporter, 20 h | Potency, µM (top dose mostly 53.6 µM), actives largely listed as inhibitors | hit rate 5.4% among 310,000 | AID 2551; further: nearly all actives have a fitted effect of over 60% in size
Target sequence (P51450 whole entry, looked up, the tested form may be a part): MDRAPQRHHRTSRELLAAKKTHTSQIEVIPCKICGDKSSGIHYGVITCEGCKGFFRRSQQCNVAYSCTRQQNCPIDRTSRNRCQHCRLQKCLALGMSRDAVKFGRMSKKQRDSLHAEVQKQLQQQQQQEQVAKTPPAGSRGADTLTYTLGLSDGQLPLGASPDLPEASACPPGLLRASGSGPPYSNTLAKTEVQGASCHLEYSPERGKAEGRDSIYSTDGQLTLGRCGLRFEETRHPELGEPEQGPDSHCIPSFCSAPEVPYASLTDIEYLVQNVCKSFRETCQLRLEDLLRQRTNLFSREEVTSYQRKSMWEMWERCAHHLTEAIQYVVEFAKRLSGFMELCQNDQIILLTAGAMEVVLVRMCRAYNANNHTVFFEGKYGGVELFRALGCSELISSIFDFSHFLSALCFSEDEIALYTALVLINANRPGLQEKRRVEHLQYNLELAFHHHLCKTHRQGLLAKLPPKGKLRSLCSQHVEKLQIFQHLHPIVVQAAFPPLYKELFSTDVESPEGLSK
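ROR gamma transcriptional activity was tracked as Gal4-UAS luciferase output in stably transfected Drosophila Schneider cells, with compound added 1 hr before 700 uM copper sulfate induction and a 20 hr ambient-temperature incubation.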
TDP1 inh: blocks human tyrosyl-DNA phosphodiesterase 1; Q9NUW8; recombinant TDP1, AlphaScreen DNA substrate cleavage; Potency, µM (titrated, usually from 130 µM), usual class: inhibitors; hit rate 0.28% among 350,000; further: nearly all actives have a fitted effect of over 40% in size
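Signal: AlphaScreen proximity between streptavidin donor and anti-FITC acceptor beads on intact substrate. Reaction: Tdp1 1 nM, substrate 15 nM final, 5 min RT after 15 min compound preincubation.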
VP16 counter: counter-screen for ROR gamma inhibitors: Gal4-VP16 reporter; Drosophila S2 Gal4-VP16 UAS-luciferase, luminescence, 20 h; Potency, µM (highest dose often 53.6 µM), actives largely listed as inhibitors; hit rate 3.5% among 310,000; AID 2546;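 further: Gal4-VP16 expression switched on by copper sulfate through the metallothionein promoter; nearly all actives have a fitted effect of over 50% in size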
Each line names hits and unclear results; the compound was inactive in the other large screens. The call rests on the fitted dose curve; in most records, active means well fitted curve in the direction sought with a large enough effect; inconclusive means small, poorly fitted or top-dose-only effect, or another doubt; inactive means no such curve, though single readings can be large; an effect the other way counts as inactive or inconclusive.

COc1cc(NC(=O)Cn2nc(C(F)(F)F)c3c2CCC3)cc(OC)c1OC	TDP1 cell CPT inconclusive, TDP1 cell noCPT 9.2µM (no result: RORg inh, VP16 counter)
CC1CC(N(C(=O)c2ccc(Cl)cc2)c2ccccc2)c2ccccc2N1C(=O)c1ccco1 (stereo not given)	TDP1 cell CPT 12µM, TDP1 cell noCPT 5.8µM
Cn1c(=O)c2cc(NC(=O)NCc3ccccc3)ccc2n1C/C=C/c1ccccc1	TDP1 cell CPT 7.3µM, TDP1 cell noCPT 7.3µM (no result: RORg inh, TDP1 inh, VP16 counter)
COc1ccccc1C(=O)NCCC(=O)N1CCN(C(C)=O)CC1	none (no result: RORg inh, VP16 counter)
COc1ccc(C(=O)N(Cc2cc(OC)c(OC)c(OC)c2)c2ccccn2)cc1	TDP1 cell CPT inconclusive, TDP1 cell noCPT 20.6µM (no result: RORg inh, VP16 counter)
CC(=O)Nc1ccc(NCC(=O)c2ccccc2)cc1	TDP1 cell CPT inconclusive, TDP1 cell noCPT inconclusive
Cc1cc(C)nc(SCC(N)=O)n1	TDP1 cell noCPT inconclusive
CCN(CCO)c1ncnc2onc(-c3ccc(F)cc3)c12	none (no result: TDP1 inh)
COc1ccccc1NS(=O)(=O)c1cccc(NS(=O)(=O)c2cc(C(=O)O)ccc2OC)c1	none (no result: RORg inh, VP16 counter)
COc1ccc(C(=O)NNC(=O)c2ccc3ccccc3n2)cc1	TDP1 cell CPT 16µM, TDP1 cell noCPT 4.1µM (no result: RORg inh, VP16 counter)
O=c1c(-c2ccccc2)nc2cnc(N3CCOCC3)nc2n1C1CC1	none (no result: TDP1 inh)
CCCCC1=CC2=C(c3ccco3)C(=O)C(C)(OC(=O)c3ccc(OC)cc3)C(=O)C2=CN1CCCOC(C)C (stereo not given)	TDP1 cell CPT 5.2µM, TDP1 cell noCPT 6.5µM
Clc1cccc(-c2nn3c(-c4ccncc4)nnc3s2)c1	RORg inh inconclusive (no result: TDP1 cell CPT, TDP1 cell noCPT)
Nc1cccc(C(=O)O)c1	none
C=CCNc1nc(-c2cc3ccccc3o2)cs1	VP16 counter inconclusive
COc1ccc(N=[N+]([O-])c2ccc(OC)cc2)cc1	TDP1 cell noCPT inconclusive, RORg inh 8.9µM, VP16 counter inconclusive
O=C(N/N=C/C1C(c2ccccc2)C1(Cl)Cl)c1cccc(Br)c1 (stereo not given)	TDP1 cell CPT inconclusive, TDP1 cell noCPT inconclusive, RORg inh 4.5µM, VP16 counter 6.3µM
COc1ccc(-c2cc(=O)c3c(OC)c(OC)c(OC)cc3o2)cc1OC	none (no result: TDP1 cell CPT, TDP1 cell noCPT)
CCOc1ccccc1CNC(=O)CCc1c(C)nn(-c2ccc(N3CCCCC3)nn2)c1C	TDP1 cell CPT inconclusive, TDP1 cell noCPT 21µM (no result: RORg inh, VP16 counter)
Cc1[nH][nH]c(=O)c1C(c1ccc(-c2ccc(Cl)c(Cl)c2)o1)c1c(C)[nH][nH]c1=O	TDP1 cell CPT 3.3µM, TDP1 cell noCPT 2.6µM
C=CCSC1=N/C(=C\C=C\c2ccco2)C(=O)S1	TDP1 cell CPT 23.1µM, TDP1 cell noCPT 18.4µM
COc1ccc(OC)c(C(C)NC(=O)C(C)Cc2ccccc2)c1 (stereo not given)	none (no result: TDP1 inh)
CCC(C)C1Nc2ccc(C(=O)NCc3ccc4c(c3)OCO4)cc2NC1=O (stereo not given)	TDP1 cell CPT inconclusive, TDP1 cell noCPT inconclusive
O=C(CNC(=O)c1ccccc1Cl)N/N=C/c1ccc([N+](=O)[O-])s1	TDP1 cell CPT 20.6µM, TDP1 cell noCPT 20.6µM, RORg inh 17.8µM, VP16 counter inconclusive
Cc1cccc(NC(=O)CNC(=O)c2ccco2)n1	none (no result: RORg inh, VP16 counter)
O=C(NCc1ccccc1)C1c2ccccc2Oc2ccccc21	TDP1 cell noCPT inconclusive
OCCNCCCCOc1ccc(F)cc1	none
CC1(C(=O)NS(=O)(=O)c2ccccc2Cl)CCN1C(=O)CC(c1ccccc1)c1ccccc1 (stereo not given)	TDP1 cell CPT 4.1µM, TDP1 cell noCPT 7.3µM (no result: RORg inh, TDP1 inh, VP16 counter)
COCCN1CN=C(Nc2nc(C)c3ccc(C)cc3n2)NC1	none (no result: TDP1 cell CPT, TDP1 cell noCPT)
CCOC(=O)c1cc(-c2ccc([N+](=O)[O-])cc2)nc2c1c(=O)[nH]c(=O)n2Cc1ccccc1	TDP1 cell CPT 7.3µM, TDP1 cell noCPT 5.8µM (no result: TDP1 inh)
Cc1c(NC(=O)c2ccco2)cccc1-c1nc2cccnc2s1	TDP1 cell CPT 21µM, TDP1 cell noCPT inconclusive
Cn1c(C(=O)NCCN2CCN(Cc3ccccc3)CC2)cc2c(=O)n(C)c3ccccc3c21	TDP1 cell CPT 23.1µM, TDP1 cell noCPT 23.1µM (no result: TDP1 inh)
